According to PubChem BioAssay (NCI):
Compounds without any hit were thinned out: in the full panel of roughly 83,000, 20% have a hit.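 Results are percent growth after 48 hours of single-concentration exposure. 100 means growth as in untreated cells, lower positive values show inhibition; negative values down to -100 show cell death.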 Activity calls are given as the source filed them. Rule for the calls: active = growth percent below 10; inactive = the rest.

System: MDA-MB-468 breast
Experiment: NCI-60 one-dose screen, 48 h (100 = growth as untreated, 0 = no growth, -100 = all killed)
Settings: 10 µM unless noted

Row | SMILES | growth
1 | COc1cc(NCCCN)c2ncccc2c1 | 76% (inactive)
2 | CNCCCOc1c(Br)cc(CCNC(=O)/C(Cc2ccc(OC)c(Br)c2)=N/O)cc1Br | 48.5% (inactive)
3 | CCCCCCCC/C=C\CCCCCCCCOc1ccccc1CC(=O)NCC[N+]1(C)CCCC1 | 40.3% (inactive)
4 | COc1cc(-c2cc(-c3nc4ccc(F)cc4[nH]3)[nH]n2)cc(OC)c1OC | 16.6% (inactive)
5 | Brc1ccc2[nH]cc(-c3cncn3CCc3ccccc3)c2c1 | 17.2% (inactive)
6 | O=C1c2ccccc2OC=C(c2ccccc2)N1CCCCNc1ccc(F)cc1 | 76.3% (inactive)
